Inconclusive results are not listed. Calls of active or inactive are those of the source. Unless noted, calls come from the whole dose curve; as a rule, active = well fitted curve in the direction sought with a large enough effect in the repeat runs; inconclusive = weak or mixed curves; inactive = no such curve, though single readings can be large; an effect the other way counts as inactive or inconclusive.
Experiments:
[1] = target: Acetylcholinesterase (Homo sapiens) (UniProt P22303); assay: Acetylcholinesterase (AChE) small molecule antagonists: enzyme-based qHTS assay (AID 1347397; calls by dose curve; note: nearly all actives have a fitted effect of over 55% in size); details: Potency: AChE enzyme activity inhibition; outcome: AChE enzyme activity inhibition
How it was run: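 Colorimetric DTNB read-out of thiocholine released from acetylthiocholine by recombinant human AChE (50 mU/mL as dispensed). Compounds were preincubated 30 min at RT before substrate/DTNB addition, with a 10 min RT reaction.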

[2] = target: Acetylcholinesterase (Homo sapiens) (UniProt P22303); assay: Acetylcholinesterase (AChE) small molecule antagonists: fluorescence cell-based qHTS assay (AID 1347398; calls by dose curve; note: nearly all actives have a fitted effect of over 50% in size); details: Potency: AChE activity; outcome: AChE activity
How it was run: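 SH-SY5Y, 2,000 cells/well, attached overnight; cmpd 30 min 37 C; acetylthiocholine/Thiolite Green cocktail 40 min RT; fluorescence Ex/Em 490/520 nm.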

[3] = target: Acetylcholinesterase (Homo sapiens) (UniProt P22303); assay: Acetylcholinesterase (AChE) small molecule antagonists: enzyme-based qHTS assay with human liver microsomes (AID 1347399; calls by dose curve; note: nearly all actives have a fitted effect of over 60% in size); details: Potency: qHTS inhibition; outcome: qHTS inhibition
How it was run: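 Recombinant human AChE (50 mU/mL in the enzyme mix) and human liver microsomes (0.25 mg/mL final) were preincubated with compound and NADPH (0.25 mg/mL final) for 30 min at 37 C. Acetylthiocholine/DTNB was then added; thiocholine was read colorimetrically after 10 min at room temperature.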

[4] = qHTS assay for small molecule agonists of the p53 signaling pathway (AID 651631; calls by dose curve; note: potency is the fitted concentration of half-maximal effect; nearly all actives have a fitted effect of over 15% in size)
How it was run: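 We treat p53RE-bla HCT-116 cells with compounds for 16 h at 37 °C, add LiveBLAzer B/G FRET substrate for 2 h at room temperature, and measure fluorescence intensity.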

[5] = qHTS assay for small molecules that induce genotoxicity in human embryonic kidney cells expressing luciferase-tagged ATAD5 (AID 651632); note: nearly all actives have a fitted effect of over 15% in size
How it was run: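 DMSO vehicle served as the control. HEK293T reporter cells, 16 hr at 37C, then 30 min Amplite at room temperature; ATAD5 induction is measured as luciferase activity.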

[6] = qHTS assay for small molecule agonists of the p53 signaling pathway - cell viability (AID 651633; calls by dose curve;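 note: p53RE-bla HCT reporter cells with a stable beta-lactamase p53 reporter; series mostly up to about 83 µM; nearly all actives have a fitted effect of over 30% in size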)
How it was run: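 p53RE-bla cells were treated with compound for 16 hours at 37 C. Cytotoxicity was then measured as CellTiter-Glo luminescence after 30 min at room temperature.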

[7] = qHTS assay for small molecule disruptors of the mitochondrial membrane potential - cell viability (AID 720634; calls by dose curve;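 note: human HepG2 liver cancer cells; series mostly up to about 83 µM; nearly all actives have a fitted effect of over 20% in size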)
How it was run: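 Viability of HepG2 cells is scored from ATP content by luminescence; cells are exposed to compound for 1 hr at 37 C and 5% CO2, then dosed with m-MPI dye before the CellTiter-Glo reagent.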

[8] = qHTS assay to test for compound auto fluorescence at 535 nm (green) in HepG2 cells (AID 720675)
[9] = qHTS assay to test for compound auto fluorescence at 460 nm (blue) in HEK293 cells (AID 720678); note: potency is the fitted concentration of half-maximal effect
How it was run: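 HEK293, 2,000 cells/well, 10% dialyzed FBS; attach 4-5 hr 37C; pin compound or DMSO; o/n 37C/5% CO2; fluorescence 405/460 nm; triamterene-equivalent units.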

[10] = qHTS assay to test for compound auto fluorescence at 590 nm (red) in HEK293 cells (AID 720679)
How it was run: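 Intensity at 540nm excitation and 590nm emission is reported as Rose Bengal sodium-equivalent autofluorescence. Measurements followed overnight exposure (37C, 5% CO2) of HEK293 cells, 2,000 per well, to 23 nL compound.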

[11] = qHTS assay to test for compound auto fluorescence at 535 nm (green) in HEK293 cells (AID 720680)
[12] = qHTS assay to test for compound auto fluorescence at 460 nm (blue) in HEK293 cell free culture (AID 720681); note: potency is the fitted concentration of half-maximal effect
How it was run: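 Compounds were added to cell-free DMEM with 10% FBS and fluorescence read directly. The blue channel used 405 nm excitation and 460 nm emission, with triamterene as the reference fluorophore.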

[13] = qHTS assay to test for compound auto fluorescence at 535 nm (green) in HEK293 cell free culture (AID 720682)
How it was run: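 Green-channel intensity (Ex/Em 485/535 nm) was recorded from compound-treated wells containing only DMEM with 10% FBS. Fluorescein provided the equivalency standard.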

[14] = qHTS assay to test for compound auto fluorescence at 590 nm (red) in HEK293 cell free culture (AID 720683)
How it was run: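 Cell-free wells of DMEM with 10% FBS received compound, and intrinsic fluorescence was read at excitation/emission 540/590 nm. Values expressed as equivalence to Rose Bengal sodium.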

[15] = qHTS assay to test for compound auto fluorescence at 590 nm (red) in HepG2 cell free culture (AID 720684)
How it was run: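 Rose Bengal sodium served as the reference for red signal. Test compounds were dispensed into serum-containing MEM (10% FBS) without cells, and plates were read at 540/590 nm.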

[16] = qHTS assay to test for compound auto fluorescence at 460 nm (blue) in HepG2 cell free culture (AID 720685); note: potency is the fitted concentration of half-maximal effect
How it was run: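 Cell-free plates of MEM plus 10% FBS received 23 nL compound or DMSO vehicle; blue-channel (405/460 nm) intensity scored against triamterene as reference fluorophore.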

[17] = qHTS assay to test for compound auto fluorescence at 535 nm (green) in HepG2 cell free culture (AID 720686)
[18] = qHTS assay to test for compound auto fluorescence at 460 nm (blue) in HepG2 cells (AID 720687); note: potency is the fitted concentration of half-maximal effect
How it was run: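 HepG2 cells in MEM with 10% FBS, attached overnight at 37 C, were exposed to compound or DMSO for 1 hr at 37 C, 5% CO2. Blue fluorescence was read at 405/460 nm, with triamterene as reference fluorophore.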

[19] = qHTS assay to identify small molecule antagonists of the glucocorticoid receptor (GR) signaling pathway - cell viability counter screen (AID 720693); note: nearly all actives have a fitted effect of over 55% in size
[20] = qHTS assay for identifying genotoxic compounds that show differential cytotoxicity against isogenic chicken DT40 cell lines with known DNA damage response pathways - wild type cell line (AID 743012); note: nearly all actives have a fitted effect of over 60% in size
How it was run: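 Viability of DNA repair-proficient chicken DT40 cells was assessed by CellTiter-Glo luminescence following 40 h compound exposure at 37 C/5% CO2.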

[21] = qHTS assay for identifying genotoxic compounds that show differential cytotoxicity against isogenic chicken DT40 cell lines with known DNA damage response pathways - Rev3 mutant cell line (AID 743014); note: nearly all actives have a fitted effect of over 55% in size
[22] = qHTS assay for identifying genotoxic compounds that show differential cytotoxicity against isogenic chicken DT40 cell lines with known DNA damage response pathways - Rad54/Ku70 mutant cell line (AID 743015); note: nearly all actives have a fitted effect of over 60% in size
[23] = target: Androgen receptor (Homo sapiens) (UniProt P10275); assay: qHTS assay to identify small molecule agonists of the androgen receptor (AR) signaling pathway (AID 743036; active = well fitted activation curve with a large enough effect in the signal ratio in the repeat runs, with a control signal flat, not every such curve was filed as active; the % refers to the signal ratio; note: potency is the fitted concentration of half-maximal effect)
How it was run: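 Cell-based FRET reporter assay: HEK293 line with a UAS-beta-lactamase construct, compounds added in DMSO, 16 h exposure at 37C, then 2 h substrate step at room temperature and fluorescence intensity read.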

[24] = target: Androgen receptor (Homo sapiens) (UniProt P10275); assay: qHTS assay to identify small molecule agonists of the androgen receptor (AR) signaling pathway using the MDA cell line (AID 743040; note: nearly all actives have a fitted effect of over 20% in size)
How it was run: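 Luciferase read-out, ONE-Glo, 30 min RT. Cells: MDA-kb2 AR-luc, MMTV promoter with AR and GR response elements. Compound exposure 16 h, 37C, 0% CO2, after 5 h pre-incubation. qHTS agonist mode.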

[25] = target: Androgen receptor (Homo sapiens) (UniProt P10275); assay: qHTS assay to identify small molecule antagonists of the androgen receptor (AR) signaling pathway using the MDA cell line (AID 743042; note: nearly all actives have a fitted effect of over 55% in size)
How it was run: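 MDA-kb2 breast carcinoma cells carrying MMTV-luciferase (AR/GR responsive) were co-treated with compounds and the agonist R1881 for 16 h at 37C. Inhibition read as ONE-Glo luminescence; CellTiter-Fluor fluorescence measured in parallel for cytotoxicity.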

[26] = qHTS assay to identify small molecule antagonists of the thyroid receptor (TR) signaling pathway (AID 743065)
How it was run: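 GH3.TRE-Luc rat pituitary cells (two TREs driving luciferase) were dosed with compound, then stimulated with 1 nM T3 (final) for 23.5 h at 37 C. ONE-Glo luminescence was the read-out, with CellTiter-Fluor fluorescence as the cytotoxicity counter-screen.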

[27] = test system: thyroid hormone receptor (rat, GH3 cells); assay: qHTS assay to identify small molecule agonists of the thyroid receptor (TR) signaling pathway (AID 743066; calls by dose curve)
[28] = qHTS assay to identify small molecule antagonists of the estrogen receptor alpha (ER-alpha) signaling pathway - cell viability counter screen (AID 743074; calls by dose curve;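 note: HEK293 cells carrying ER-alpha-UAS-bla reporter stimulated with 17beta-estradiol; nearly all actives have a fitted effect of over 45% in size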)
[29] = target: Estrogen receptor (Homo sapiens) (UniProt P03372); assay: qHTS assay to identify small molecule agonists of the estrogen receptor alpha (ER-alpha) signaling pathway using the BG1 cell line (AID 743079); note: nearly all actives have a fitted effect of over 20% in size
[30] = qHTS assay to identify small molecule antagonists of the estrogen receptor alpha (ER-alpha) signaling pathway using the BG1 cell line (AID 743080; calls by dose curve;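 note: BG1 cells stimulated with 17beta-estradiol alongside compound; series mostly up to about 70 µM; nearly all actives have a fitted effect of over 25% in size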)
How it was run: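 BG1Luc4E2, endogenous ER-alpha, 4xERE-luc; 5 d charcoal-stripped FBS, phenol red free; 24 h plating; cpd + 17beta-estradiol 21.5 h, 37 C/5% CO2; CellTiter-Fluor viability 30 min, then ONE-Glo luciferase 30 min RT.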

Aromatase (Homo sapiens) = Aromatase (Homo sapiens) (UniProt P11511); assay: qHTS assay to identify aromatase inhibitors (AID 743083)
[31] = qHTS assay for small molecules that induce genotoxicity in human embryonic kidney cells expressing luciferase-tagged ATAD5 - cell viability (AID 651634; calls by dose curve; note: nearly all actives have a fitted effect of over 25% in size)
How it was run: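 Here HEK293T cells with the ATAD5 luciferase reporter are incubated with test compounds for 15.5 hr, and cytotoxicity is then gauged by measuring protease activity in live cells using fluorescence.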

[32] = qHTS assay to test for compound auto fluorescence at 590 nm (red) in HepG2 cells (AID 720674)
How it was run: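 HepG2 cells, 2,000 per well in MEM with 10% FBS, attached overnight at 37 C, then got 23 nL compound or DMSO. After 1 hr at 37 C, 5% CO2, red fluorescence was read at 540/590 nm against Rose Bengal sodium as reference.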

[33] = target: Glucocorticoid receptor (Homo sapiens) (UniProt P04150); assay: qHTS assay to identify small molecule antagonists of the glucocorticoid receptor (GR) signaling pathway (AID 720692; active = well fitted inhibition curve with a large enough effect in the signal ratio in the repeat runs, not every such curve was filed as active; the % refers to the signal ratio)
How it was run: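 In a 1536-well cell format, compounds were added 4 h after seeding GR-bla HeLa cells, together with dexamethasone at 5 nM final; reporter activity was measured by FRET-substrate fluorescence following 18 h at 37 C.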

[34] = qHTS assay to identify small molecule antagonists of the androgen receptor (AR) signaling pathway - cell viability counter screen (AID 743033; note: nearly all actives have a fitted effect of over 45% in size)
[35] = qHTS assay to identify small molecule antagonists of the androgen receptor (AR) signaling pathway using the MDA cell line - cell viability counter screen (AID 743041; note: nearly all actives have a fitted effect of over 45% in size)
How it was run: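 Cytotoxicity counter screen: MDA-kb2 AR-luc cells, compound + R1881, 16 h, 37C, 0% CO2; CellTiter-Fluor added at 15.5 h, fluorescence read after 30 min.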

[36] = qHTS assay to identify small molecule antagonists of the thyroid receptor (TR) signaling pathway - cell viability counter screen (AID 743064); note: nearly all actives have a fitted effect of over 50% in size
How it was run: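 In rat pituitary GH3.TRE-Luc reporter cells co-exposed to compound and 1 nM T3 for 23.5 h, cytotoxicity was assessed with CellTiter-Fluor in the same wells, read by fluorescence.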

[37] = target: Estrogen receptor (Homo sapiens) (UniProt P03372); assay: qHTS assay to identify small molecule antagonists of the estrogen receptor alpha (ER-alpha) signaling pathway (AID 743069; active = well fitted curve in the direction sought with a large enough effect in the signal ratio in the repeat runs, not every such curve was filed as active; the % refers to the signal ratio)
How it was run: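 Beta-lactamase FRET fluorescence is read after 2 hr at room temperature with LiveBLAzer B/G substrate. Before that, ER-alpha-bla HEK293 cells sit 4 hr after plating, then receive compound plus 17beta-estradiol and incubate 18 hr at 37C.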

[38] = target: Estrogen receptor (Homo sapiens) (UniProt P03372); assay: qHTS assay to identify small molecule agonists of the estrogen receptor alpha (ER-alpha) signaling pathway (AID 743075; calls by dose curve;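 note: HEK293 GripTite cells with ER-alpha and UAS-driven beta-lactamase reporter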)
[39] = qHTS assay to identify small molecule antagonists of the estrogen receptor alpha (ER-alpha) signaling pathway using the BG1 cell line - cell viability counter screen (AID 743081);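 note: compound given together with 17beta-estradiol as the ER stimulus; series mostly up to about 70 µM; nearly all actives have a fitted effect of over 45% in size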
[40] = qHTS assay to identify aromatase inhibitors - cell viability counter screen (AID 743084)
[41] = target: Aryl hydrocarbon receptor (Homo sapiens) (UniProt P35869); assay: qHTS assay to identify small molecule that activate the aryl hydrocarbon receptor (AhR) signaling pathway (AID 743085);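 note: HG2L7.5c1 human HepG2 liver cells with stably integrated DRE-driven firefly reporter; series mostly up to about 70 µM; nearly all actives have a fitted effect of over 15% in size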
How it was run: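 AhR agonist activity is inferred from enhanced light output of a DRE-controlled firefly luciferase reporter in HepG2 cells, measured with ONE-Glo following 24 h treatment at 37C.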

[42] = qHTS assay to identify small molecule that activate the aryl hydrocarbon receptor (AhR) signaling pathway - cell viability counter screen (AID 743086)
How it was run: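 HepG2-AhR-luc (HG2L7.5c1) cells, 4000/well, treated 24 h at 37 C with compound; viability measured as CellTiter-Fluor fluorescence after 30 min in the same wells as the luciferase read.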

[43] = target: Peroxisome proliferator-activated receptor gamma (Homo sapiens) (UniProt P37231); assay: qHTS assay to identify small molecule agonists of the peroxisome proliferator-activated receptor gamma (PPARg) signaling pathway (AID 743094; active = well fitted activation curve with a large enough effect in the signal ratio in the repeat runs, not every such curve was filed as active; the % refers to the signal ratio)
How it was run: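 Agonism was assessed in a beta-lactamase reporter system, HEK293H cells with a stably integrated UAS-bla construct under PPARg control; the 17 h treatment at 37C preceded a 1 h room-temperature FRET substrate read.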

Measured: Potency
Tags give direction and shape of the fitted curve or compound fluorescence and quenching.

Sequence of Estrogen receptor (Homo sapiens) (P03372 whole entry, looked up): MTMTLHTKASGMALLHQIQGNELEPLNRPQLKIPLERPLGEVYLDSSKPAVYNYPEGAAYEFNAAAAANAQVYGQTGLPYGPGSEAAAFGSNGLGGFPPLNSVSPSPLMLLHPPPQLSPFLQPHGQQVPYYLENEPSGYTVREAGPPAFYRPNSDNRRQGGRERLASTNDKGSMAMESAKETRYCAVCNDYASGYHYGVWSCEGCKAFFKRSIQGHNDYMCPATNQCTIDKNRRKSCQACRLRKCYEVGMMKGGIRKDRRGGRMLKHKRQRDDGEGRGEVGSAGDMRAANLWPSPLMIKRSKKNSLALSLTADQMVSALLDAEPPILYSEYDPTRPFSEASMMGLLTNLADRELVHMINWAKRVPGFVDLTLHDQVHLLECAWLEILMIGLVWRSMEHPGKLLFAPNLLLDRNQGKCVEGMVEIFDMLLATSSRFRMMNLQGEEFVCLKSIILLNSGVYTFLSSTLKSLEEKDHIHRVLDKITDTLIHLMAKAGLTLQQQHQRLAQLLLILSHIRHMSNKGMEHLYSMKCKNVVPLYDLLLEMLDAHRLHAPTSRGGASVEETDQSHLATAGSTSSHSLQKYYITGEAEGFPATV
Sequence of Androgen receptor (Homo sapiens) (P10275 whole entry, looked up): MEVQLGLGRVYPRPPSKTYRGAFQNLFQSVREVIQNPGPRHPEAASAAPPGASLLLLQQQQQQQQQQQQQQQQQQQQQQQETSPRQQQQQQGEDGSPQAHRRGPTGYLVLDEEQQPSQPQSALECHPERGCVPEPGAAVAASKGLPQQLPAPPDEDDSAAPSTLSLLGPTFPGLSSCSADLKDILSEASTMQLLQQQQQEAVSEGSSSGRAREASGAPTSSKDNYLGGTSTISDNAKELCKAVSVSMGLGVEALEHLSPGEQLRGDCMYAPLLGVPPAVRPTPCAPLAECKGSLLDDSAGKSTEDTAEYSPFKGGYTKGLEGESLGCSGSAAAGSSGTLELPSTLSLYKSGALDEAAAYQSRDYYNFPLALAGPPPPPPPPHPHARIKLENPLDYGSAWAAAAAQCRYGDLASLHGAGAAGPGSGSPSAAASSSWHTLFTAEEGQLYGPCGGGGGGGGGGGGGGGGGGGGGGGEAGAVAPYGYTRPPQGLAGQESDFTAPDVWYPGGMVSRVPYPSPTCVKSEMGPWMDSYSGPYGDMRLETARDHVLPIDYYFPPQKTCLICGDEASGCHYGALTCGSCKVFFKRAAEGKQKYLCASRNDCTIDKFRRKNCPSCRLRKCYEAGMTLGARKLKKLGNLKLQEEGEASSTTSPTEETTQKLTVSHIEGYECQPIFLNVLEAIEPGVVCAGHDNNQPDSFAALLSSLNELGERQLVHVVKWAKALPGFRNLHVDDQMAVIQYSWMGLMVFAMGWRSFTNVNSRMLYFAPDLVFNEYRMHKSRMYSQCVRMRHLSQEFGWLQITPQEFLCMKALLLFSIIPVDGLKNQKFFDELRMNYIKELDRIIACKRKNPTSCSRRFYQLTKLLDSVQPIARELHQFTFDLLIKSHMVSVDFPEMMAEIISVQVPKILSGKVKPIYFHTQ
Sequence of Acetylcholinesterase (Homo sapiens) (P22303 whole entry, looked up): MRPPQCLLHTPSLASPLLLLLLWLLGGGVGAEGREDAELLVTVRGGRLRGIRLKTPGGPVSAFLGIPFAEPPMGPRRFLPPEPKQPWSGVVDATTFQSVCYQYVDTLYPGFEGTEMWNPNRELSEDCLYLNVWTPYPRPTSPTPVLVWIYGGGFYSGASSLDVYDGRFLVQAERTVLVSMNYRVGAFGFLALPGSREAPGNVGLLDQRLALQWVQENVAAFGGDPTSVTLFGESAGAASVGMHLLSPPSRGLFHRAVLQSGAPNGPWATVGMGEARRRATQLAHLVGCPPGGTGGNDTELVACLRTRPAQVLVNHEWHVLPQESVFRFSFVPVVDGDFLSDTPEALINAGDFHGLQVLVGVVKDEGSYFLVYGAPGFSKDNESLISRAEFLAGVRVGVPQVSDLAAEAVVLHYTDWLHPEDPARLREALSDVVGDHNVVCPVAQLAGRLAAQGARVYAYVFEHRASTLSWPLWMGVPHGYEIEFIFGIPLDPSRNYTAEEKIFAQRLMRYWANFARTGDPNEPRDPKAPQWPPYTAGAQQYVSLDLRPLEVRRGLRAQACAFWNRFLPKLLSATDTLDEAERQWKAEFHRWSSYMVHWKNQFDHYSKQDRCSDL
Sequence of Aromatase (Homo sapiens) (P11511 whole entry, looked up): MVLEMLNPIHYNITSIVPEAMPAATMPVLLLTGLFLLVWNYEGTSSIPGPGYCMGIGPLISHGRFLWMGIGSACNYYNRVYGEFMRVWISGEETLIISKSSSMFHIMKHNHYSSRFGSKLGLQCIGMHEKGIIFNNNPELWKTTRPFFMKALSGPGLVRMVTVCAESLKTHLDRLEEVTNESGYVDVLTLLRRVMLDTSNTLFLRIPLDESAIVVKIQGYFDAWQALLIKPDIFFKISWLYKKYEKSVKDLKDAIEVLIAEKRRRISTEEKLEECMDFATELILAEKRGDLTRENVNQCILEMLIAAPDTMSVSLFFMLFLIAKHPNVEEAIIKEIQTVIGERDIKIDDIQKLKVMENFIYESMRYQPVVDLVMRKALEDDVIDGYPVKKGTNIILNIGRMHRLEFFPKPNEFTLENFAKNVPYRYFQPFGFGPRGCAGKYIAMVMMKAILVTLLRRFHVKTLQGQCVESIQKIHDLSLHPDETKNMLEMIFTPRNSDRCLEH
Sequence of Aryl hydrocarbon receptor (Homo sapiens) (P35869 whole entry, looked up): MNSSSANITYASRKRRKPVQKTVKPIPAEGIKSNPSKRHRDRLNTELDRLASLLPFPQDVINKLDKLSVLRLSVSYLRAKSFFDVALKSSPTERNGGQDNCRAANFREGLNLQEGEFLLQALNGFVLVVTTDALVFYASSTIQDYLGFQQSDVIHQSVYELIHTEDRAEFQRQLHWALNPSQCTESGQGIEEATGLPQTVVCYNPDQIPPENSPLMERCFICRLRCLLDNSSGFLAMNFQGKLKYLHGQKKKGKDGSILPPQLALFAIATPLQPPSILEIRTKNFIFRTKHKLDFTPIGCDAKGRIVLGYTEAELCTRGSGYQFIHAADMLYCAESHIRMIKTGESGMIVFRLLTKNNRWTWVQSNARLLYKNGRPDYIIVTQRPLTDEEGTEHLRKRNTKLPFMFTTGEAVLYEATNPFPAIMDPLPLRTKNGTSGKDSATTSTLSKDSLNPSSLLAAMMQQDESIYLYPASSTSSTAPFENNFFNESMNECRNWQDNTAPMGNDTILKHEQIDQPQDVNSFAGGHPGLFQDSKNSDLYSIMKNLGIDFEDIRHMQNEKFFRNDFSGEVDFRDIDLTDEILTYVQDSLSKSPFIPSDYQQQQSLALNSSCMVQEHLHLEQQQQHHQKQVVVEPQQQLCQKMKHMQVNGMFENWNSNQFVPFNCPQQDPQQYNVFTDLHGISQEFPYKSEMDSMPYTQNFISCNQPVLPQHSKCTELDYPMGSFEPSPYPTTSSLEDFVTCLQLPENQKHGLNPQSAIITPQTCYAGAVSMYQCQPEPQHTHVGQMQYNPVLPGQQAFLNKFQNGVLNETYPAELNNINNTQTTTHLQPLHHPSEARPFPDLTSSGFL
Sequence of Glucocorticoid receptor (Homo sapiens) (P04150 whole entry, looked up): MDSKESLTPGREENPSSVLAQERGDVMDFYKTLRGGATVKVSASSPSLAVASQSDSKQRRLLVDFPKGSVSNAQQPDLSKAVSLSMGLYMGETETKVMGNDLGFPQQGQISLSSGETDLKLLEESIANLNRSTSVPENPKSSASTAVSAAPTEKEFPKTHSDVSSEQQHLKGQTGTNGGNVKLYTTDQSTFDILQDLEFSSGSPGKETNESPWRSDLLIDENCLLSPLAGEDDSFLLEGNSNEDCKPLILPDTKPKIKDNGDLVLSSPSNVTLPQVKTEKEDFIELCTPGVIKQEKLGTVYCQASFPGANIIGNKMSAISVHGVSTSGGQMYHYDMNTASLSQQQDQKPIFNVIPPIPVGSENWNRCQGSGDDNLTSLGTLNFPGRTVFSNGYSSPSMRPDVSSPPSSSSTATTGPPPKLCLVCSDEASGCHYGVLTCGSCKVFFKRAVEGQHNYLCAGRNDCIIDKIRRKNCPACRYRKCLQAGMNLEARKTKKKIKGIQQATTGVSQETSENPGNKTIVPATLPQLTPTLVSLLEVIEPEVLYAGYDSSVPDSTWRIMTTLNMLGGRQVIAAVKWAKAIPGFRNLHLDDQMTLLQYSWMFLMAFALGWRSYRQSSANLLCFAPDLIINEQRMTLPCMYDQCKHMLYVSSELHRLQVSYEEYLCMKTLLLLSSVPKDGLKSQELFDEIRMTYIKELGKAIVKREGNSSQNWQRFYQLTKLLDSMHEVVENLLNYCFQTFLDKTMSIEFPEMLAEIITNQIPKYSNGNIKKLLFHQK
Sequence of Peroxisome proliferator-activated receptor gamma (Homo sapiens) (P37231 whole entry, looked up): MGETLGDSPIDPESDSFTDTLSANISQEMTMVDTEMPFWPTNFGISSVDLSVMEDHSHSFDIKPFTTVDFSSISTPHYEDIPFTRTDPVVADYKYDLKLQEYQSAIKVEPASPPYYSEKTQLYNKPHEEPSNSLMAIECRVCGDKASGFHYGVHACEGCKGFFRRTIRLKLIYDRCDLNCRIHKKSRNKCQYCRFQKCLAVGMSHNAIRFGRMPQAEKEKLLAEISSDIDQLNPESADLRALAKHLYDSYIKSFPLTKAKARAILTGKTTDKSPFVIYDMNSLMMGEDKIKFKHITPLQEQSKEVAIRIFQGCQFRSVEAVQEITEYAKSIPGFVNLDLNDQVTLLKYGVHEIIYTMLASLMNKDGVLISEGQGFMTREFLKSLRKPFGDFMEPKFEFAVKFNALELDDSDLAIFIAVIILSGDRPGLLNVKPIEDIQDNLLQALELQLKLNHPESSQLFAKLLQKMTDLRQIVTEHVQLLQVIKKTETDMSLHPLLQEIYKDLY

CCOCC(O)COc1ccc(NC(=O)CC[S+](C)C)cc1 (stereo unspecified)
inactive: [1] | [2] | [3]

CC(C)c1cccc(O)c1
inactive: [1] | [2] | [3]

O=c1ccc2cc(O[C@@H]3O[C@H](CO)[C@@H](O)[C@H](O)[C@H]3O)c(O)cc2o1
active: [4] 7.17 µM | [9] 10 µM [fluorescent] | [12] 8.91 µM | [16] 8.91 µM [fluorescent] | [18] 10 µM [fluorescent] | [23] 9.1 µM
inactive: [5] | [6] | [7] | [8] | [10] | [11] | [13] | [14] | [15] | [17] | [19] | [20] | [21] | [22] | [24] | [25] | [26] | [27] | [28] | [29] | [30] | Aromatase (Homo sapiens)

CCOC(=O)C1(c2ccccc2)CCCN(C)CC1 (stereo unspecified)
inactive: [5] | [6] | [31] | [7] | [32] | [8] | [10] | [11] | [12] | [13] | [14] | [15] | [16] | [17] | [18] | [33] | [19] | [20] | [21] | [22] | [34] | [35] | [36] | [26] | [27] | [37] | [28] | [38] | [29] | [30] | [39] | Aromatase (Homo sapiens) | [40] | [41] | [42] | [43]

CCCCC(=O)O
inactive: [1] | [2] | [3]

COC(=O)c1ccccc1OC
inactive: [1] | [2] | [3]

From PubChem BioAssay (Tox21)
